Assay outcomes as filed in PubChem BioAssay.
TR SRC2 fluor cs: counter-screen for TRb-SRC2 inhibitors: fluorescence interference | 0.29% of 280,000 active | Potency, µM (top dose mostly 106 µM), inactives show top-dose fluorescence change, negative = quenching | TRb/SRC2 Texas Red total fluorescence interference | AID 1479; active = well fitted curve in either direction with a large enough effect; inconclusive = small, poorly fitted or top-dose-only effect; also: potency is read from the fitted curve at half-maximal effect; % is scaled to controls: 0 for no effect and ±100 for the full control effect
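Human TRb ligand-binding domain at 0.6 uM with 20 nM Texas Red SRC2 peptide in Tris buffer containing 1 uM T3 and 5% DMSO, incubated with compound 5 h at ambient temperature. Total fluorescence (555/632 nm) calculated as parallel + 2 × perpendicular.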
HttQ103 aggreg: reduces HttQ103-GFP aggregates in PC12 cells | AID 1688 | PC12 HttQ103-GFP aggregates, Acumen cytometry, 40 h | Potency, µM (series often up to 46.1 µM), inactives show at the top dose activity change, negative = inhibition, actives largely listed as inhibitors | 1.1% of 220,000 active; also: potency is read from the fitted curve at half-maximal effect; % is scaled to controls: 0 for no effect and ±100 for the full control effect; nearly all actives have a fitted effect of over 60% in size
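Aggregate formation scored by laser-scanning cytometer (488 excitation, 500–530 emission) in lysed PC12 cells expressing Q103-GFP after 100 nM tebufenozide induction; library tested in dose series, with ATPLite reagent added in the multiplex.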
Coupling enz: coupling enzyme interference in Giardia aldolase counter-screen; coupling enzyme system counterscreen, AmpLite Red fluorescence; 0.67% of 290,000 active; AID 2472; activity change, negative = inhibition, % at 58.2 µM, hits read low; in the data active = activity change below about -30%; also: % is scaled to controls: 0 for no effect and ±100 for the full control effect
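Final compound at 57.5 uM, incubated 10 min at RT with coupling enzyme reagent (glyceraldehyde-3-phosphate), then 20 min with substrate and AmpLite Red detection. Fluorescence read at 525/598 nm; tests interference with the coupling assay, not aldolase inhibition.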
KDM4E inh: inhibitors of human JMJD2E histone demethylase; B2RXH2; JMJD2E catalytic domain, FDH-coupled NADH fluorescence (FDH is formaldehyde dehydrogenase); Potency, µM (series often up to 57.1 µM), inactives show top-dose activity change, negative = inhibition, hits mostly inhibitors; 1.6% of 230,000 active; active = well fitted inhibition curve with a large enough effect, not every such curve was filed as active; inconclusive = small, poorly fitted or top-dose-only effect, or another doubt; inactive = no such curve, though single readings can be large or run the other way;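 also: potency is read from the fitted curve at half-maximal effect; 0% = wells with enzyme and -100% = buffer wells without enzyme; nearly all actives have a fitted effect of over 50% in size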
HTT ATP protect: cytoprotection in Huntington HTT-Q103 PC12 cell model. PC12 HTT-Q103 induced, cytoprotection, ATP luminescence, 40 h. Potency, µM (doses to about 56.4 µM), for inactives: cytoprotection (ATP increase), hits mostly activators. 0.14% of 230,000 active; also: potency is read from the fitted curve at half-maximal effect; % of control where 0% means no effect; nearly all actives have a fitted effect of over 45% in size
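ATP quantification (ATPlite) reports survival of PC12 cells in which tebufenozide, 100 nM final, switches on Htt exon 1 with 103 glutamines linked to GFP; compounds are titrated.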
TRb SRC2 PPI: TRbeta-SRC2 interaction inhibition. P10828. TRbeta-SRC2 peptide binding, fluorescence polarization; receptor liganded with 1 µM T3. Potency, µM (doses to about 106 µM), without a hit: at the highest dose activity change, negative = inhibition, hits mostly inhibitors. 0.065% of 280,000 active. AID 1469;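 also: potency is read from the fitted curve at half-maximal effect; plate controls were bound peptide for no effect and peptide without receptor for full effect; nearly all actives have a fitted effect of over 50% in size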
Target sequence (P10828 whole entry, looked up): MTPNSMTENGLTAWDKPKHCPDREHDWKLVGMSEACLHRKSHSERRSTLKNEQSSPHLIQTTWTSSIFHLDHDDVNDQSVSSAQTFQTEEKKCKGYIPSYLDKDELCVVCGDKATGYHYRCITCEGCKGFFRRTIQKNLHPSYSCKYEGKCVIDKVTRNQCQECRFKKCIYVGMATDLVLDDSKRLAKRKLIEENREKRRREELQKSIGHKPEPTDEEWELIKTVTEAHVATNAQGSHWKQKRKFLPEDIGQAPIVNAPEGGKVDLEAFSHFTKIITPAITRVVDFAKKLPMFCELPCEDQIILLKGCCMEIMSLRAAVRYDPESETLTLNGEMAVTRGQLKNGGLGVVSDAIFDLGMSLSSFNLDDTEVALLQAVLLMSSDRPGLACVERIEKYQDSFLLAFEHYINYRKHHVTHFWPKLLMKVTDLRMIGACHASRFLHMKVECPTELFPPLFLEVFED
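A fluorescence polarization screen tested compounds at multiple concentrations against complex formation between 0.6 uM TRb ligand-binding domain and 20 nM Texas Red SRC2 peptide, with 1 uM T3 present; readout after 5 hr.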
Numbers without * were called inactive; [ ] = another dose, or the depositor's remark. Only some compounds are listed: those with a hit (about 2% of all), similar ones and a draw of the others. Unless noted, calls follow the shape of the dose curve; as a rule, active = well fitted curve in the direction sought with a large enough effect; inconclusive = small, poorly fitted or top-dose-only effect, or another doubt; inactive = no such curve, though single readings can be large; an effect the other way counts as inactive or inconclusive.

Screening CCSC[C@H](NC(=O)[C@H](C)NC(=O)[C@@H](N)Cc1ccc(O)cc1)C(=O)N[C@@H](CC(=O)O)C(=O)N[C@H](C(=O)N[C@@H](C)C(=O)N[C@H](C(=O)N[C@@H](CSCC)C(=O)N[C@H](C(=O)N[C@H](C(=O)N[C@@H](Cc1cnc[nH]1)C(=O)N[C@@H](CCCNC(=N)N)C(=O)N[C@@H](CC(C)C)C(=O)N[C@@H](C)C(=O)NCC(=O)N[C@@H](CC(C)C)C(=O)N[C@@H](CC(C)C)C(=O)N[C@@H](CO)C(=O)N[C@@H](CCCNC(=N)N)C(=O)N[C@@H](CO)C(=O)NCC(=O)NCC(=O)N[C@H](C(=O)N[C@H](C(=O)N[C@@H](CCCCN)C(=O)N[C@@H](CC(N)=O)C(=O)N[C@@H](CC(N)=O)C(=O)N[C@@H](Cc1ccccc1)C(=O)N[C@H](C(=O)N1CCC[C@H]1C(=O)N[C@H](C(=O)N[C@@H](CC(N)=O)C(=O)N[C@H](C(=O)NCC(=O)N[C@@H](CO)C(=O)N[C@@H](CCCCN)C(=O)N[C@@H](C)C(=O)N[C@@H](Cc1ccccc1)C(N)=O)C(C)C)[C@@H](C)O)C(C)C)C(C)C)C(C)C)[C@@H](C)O)C(C)C)[C@@H](C)O)[C@@H](C)O returned TR SRC2 fluor cs 1%, Coupling enz -1 and TRb SRC2 PPI -7%.
For COC(=O)c1ccccc1NC1=C/C(=N\S(=O)(=O)c2cccs2)c2ccccc2C1=O the results were TR SRC2 fluor cs 9%, HttQ103 aggreg inconclusive, Coupling enz 4, KDM4E inh inconclusive, HTT ATP protect -89% and TRb SRC2 PPI inconclusive.
Screening CCn1c(C)nc2cc(S(=O)(=O)C(F)(F)C(F)C(F)(F)F)ccc21 (centres undefined) returned TR SRC2 fluor cs -10%, HttQ103 aggreg 7.1µM*, Coupling enz -4, KDM4E inh 2%, HTT ATP protect -37% and TRb SRC2 PPI -2%.
For Cc1nc(Nc2ccc(Cl)cc2Cl)sc1C(=O)Nc1ccccc1 the results were TR SRC2 fluor cs -4%, HttQ103 aggreg inconclusive, Coupling enz -8, KDM4E inh inconclusive, HTT ATP protect 15%[10 µM] and TRb SRC2 PPI 1%.
Screening Cc1nc2cnc(N(C)C)nc2n(C[C@H]2CCCO2)c1=O returned Coupling enz 1 and HTT ATP protect -23%.
For COc1ccc(C2C(C#N)=C(N)OC(C(C)(C)C)=C2C#N)cc1OC (centres undefined) the results were TR SRC2 fluor cs 0%, HttQ103 aggreg inconclusive, Coupling enz -37*, KDM4E inh inconclusive, HTT ATP protect -10% and TRb SRC2 PPI -1%.
`Cc1cc(C)cc(CC(Cc2nc3ccccc3[nH]2)c2nc3ccccc3[nH]2)c1` (centres undefined) gave TR SRC2 fluor cs -2%, HttQ103 aggreg 22µM*, Coupling enz -4, KDM4E inh -2%, HTT ATP protect -11%[10 µM] and TRb SRC2 PPI 3%.
Screening c1ccc(C2=Nn3c(nnc3-c3cccs3)SC2)cc1 returned TR SRC2 fluor cs -1%, HttQ103 aggreg -2%[9.22 µM], Coupling enz 0, KDM4E inh 12%, HTT ATP protect 15%[10 µM] and TRb SRC2 PPI 2%.
CC(=O)c1cccc(NS(=O)(=O)c2ccc(N/C=C\C(=O)c3ccc(F)cc3)cc2)c1 was read as TR SRC2 fluor cs -2%, HttQ103 aggreg 10µM*, KDM4E inh inconclusive, HTT ATP protect -61% and TRb SRC2 PPI 1%.
For CCCOc1ccc(N2C(=O)CC(N(CCc3ccc(OC)c(OC)c3)C(=S)Nc3ccccc3)C2=O)cc1 (centres undefined) the results were TR SRC2 fluor cs 0.5µM*[quencher], HttQ103 aggreg -5%, Coupling enz -5, KDM4E inh -3%, HTT ATP protect 6%[1.9 µM] and TRb SRC2 PPI inconclusive.
For COCC(=O)N1CCC2(CC1)CN(c1cccc(-c3ccccc3)c1)C2 the results were Coupling enz 4 and HTT ATP protect 30%.
`Cc1cc(C)nc(SCc2ccc(F)cc2)n1` gave TR SRC2 fluor cs -3%, HttQ103 aggreg inconclusive, Coupling enz -2, KDM4E inh 0%, HTT ATP protect 3.2µM* and TRb SRC2 PPI 3%.
Screening CCc1cc(-c2oncc2-c2ccc(OC)cc2)c(O)cc1OC returned TR SRC2 fluor cs -3%, Coupling enz -7 and TRb SRC2 PPI -6%.
For CN(C(=O)CSc1cn(CC(=O)N2CCCCC2)c2ccccc12)c1ccccc1 the results were TR SRC2 fluor cs -2% and TRb SRC2 PPI 6%.
Screening O=C(Nc1nnc(-c2ccc(F)cc2)o1)c1cc(Cl)sc1Cl returned TR SRC2 fluor cs -1%[53 µM], HttQ103 aggreg 11µM*, Coupling enz 1, KDM4E inh inconclusive, HTT ATP protect 7%[10 µM] and TRb SRC2 PPI 0%[53 µM].
Screening Cc1ccc(NCc2ccc(O)c3ncccc23)cc1 returned TR SRC2 fluor cs 2%[53 µM], HttQ103 aggreg -37%[9.22 µM], Coupling enz -9, KDM4E inh -2%, HTT ATP protect inconclusive and TRb SRC2 PPI 9%[53 µM].
Oc1cccc2c(NC(=S)Nc3ccc(SC(F)F)cc3)cccc12 was read as TR SRC2 fluor cs -1%, HttQ103 aggreg 17%, Coupling enz -43*, KDM4E inh inconclusive, HTT ATP protect 9%[10 µM] and TRb SRC2 PPI 6%.
CCCCCCCOC(=O)c1ccccc1C(=O)OCCCCCCC was read as TR SRC2 fluor cs -6%[201 µM] and TRb SRC2 PPI 2%[201 µM].
